The source made the active and inactive calls. The calls were made as follows: active = hit-call score of the fitted dose curve at least 0.9, where 1 is the maximum; inactive = score below 0.9.
Test: ATG_NF_kB_CIS: Attagene CIS-FACTORIAL HepG2 Assay for human Nuclear Factor Kappa B (NF-kB) (AID 2282991)
Details: HepG2 Attagene cis-factorial NF-kB reporter mRNA; actives raise or lower the signal
Protocol: ATG_CIS is a cell-based, multiplexed-readout assay that uses HepG2, a human liver cell line, with measurements taken at 24 hours after chemical dosing in a 24-well plate.ATG_NF_kB_CIS is one of 52 assay component(s) measured or calculated from the ATG_CIS assay. It is designed to make measurements of mRNA induction, a form of inducible reporter, as detected with fluorescence intensity signals by Reverse transcription polymerase chain reaction (RT-PCR) and Capillary electrophoresis technology.Data from the assay component ATG_NF_kB_CIS was analyzed into 1 assay endpoint. This assay endpoint, ATG_NF_kB_CIS, was analyzed with bidirectional fitting relative to DMSO as the negative control and baseline of activity. Using a type of inducible reporter, measures of mRNA for gain or loss-of-signal activity can be used to understand the reporter gene at the transcription factor-level as they relate to the gene NFKB1. Furthermore, this assay endpoint can be referred to as a primary readout, because this assay has produced multiple assay endpoints where this one serves a reporter gene function. To generalize the intended target to other relatable targets, this assay endpoint is annotated to the dna binding intended target family, where the subfamily is NF-kappa B.
Human liver HepG2 cells are transiently transfected with multiple reporter transcription units (MRTUs) in 6-well plates using FuGene 6 reagent (Roche; 3 ml FuGene/1 mg DNA). The MRTU constructs are regulated by a cis-regulating element (promoter). […] A major difference between the CIS and TRANS system is that in CIS activities of endogenous TFs are measured, whereas the TRANS assay evaluates changes in activities of exogenous, chimeric NR-Gal4 proteins. […] At the end of 24 hour incubation, total RNA was isolated using TriZol reagent (Invitrogen). The isolated RNA is then reverse-transcribed using oligo(dT) primer and Mo-MLV reverse transcriptase (Invitrogen) with DNAse I (Ambion) treatment for 30 min. The one-tenth of the produced cDNA was amplified by PCR using Taq DNA polymerase (Invitrogen) and two reporter sequence-specific primers. The PCR products were fluorescently labeled by primer extension with 6-arboxyfluorescein (6-FAM) 5'-labeled reporter sequence-specific primer (2 min at 95 C, 20 s at 68 C and 10 min at 72 C) and these products were digested with 5U of HpaI (New England Biolabs) for 2h at 37 C. The fragments were purified using Qiaquick PCR columns (Qiagen), analyzed on an ABI 3130xL genetic analyzer (Applied Biosystems) with peak positions identified by using a set of X-rhodamine (ROX)-labeled MapMarker1000 molecular weight standards (BioVentures). The raw capillary electrophoresis data was processed using Attagraph software (Attagene).
With Cc1oc(-c2ccccc2)nc1CCOc1cccc2c1ccn2CCC(=O)O the outcome was “inactive”. In the case of Cc1nc(-c2ccc3c(c2)CCN(CCC2CCC(NC(=O)/C=C/c4ccc(F)cc4)CC2)CC3)no1 (stereo not given), the outcome is reported as “inactive”. For C[C@]12C=CC(=O)C=C1CC[C@@H]1[C@@H]2C(=O)C[C@@]2(C)[C@H]1CC[C@]2(O)C(=O)CO, the outcome was “inactive”. For COc1ccc(C)cc1N, the outcome was “inactive”. With CCCCCCCCCCCC(=O)OC the outcome was “inactive”. For O=C(O)CCCCC(=O)O, the outcome was “inactive”. For CC(CO)OC(C)CO (stereo not given) (tested in a mixture with another compound), the outcome was “inactive”. With Cc1cccc(C)c1O the outcome was “inactive”. For O=c1c(O)c(-c2ccc(O)c(O)c2)oc2cc(O)cc(O)c12, the outcome was “inactive”. In the case of CCCCCCCCCCO, the AC50 is reported as 144 µM (active). With Nc1ccc2c(c1)C(=O)c1ccccc1C2=O the outcome was “inactive”. In the case of CC(=O)Oc1ccccc1C(=O)O, the outcome is reported as “inactive”. For COCCOCCOC, the outcome was “inactive”. With C[Si]1(C)O[Si](C)(C)O[Si](C)(C)O[Si](C)(C)O1 the outcome was “inactive”. In the case of CCCCCCC(=O)OCC, the outcome is reported as “inactive”. For COc1cccc2c1C(=O)c1c(O)c3c(c(O)c1C2=O)C[C@@](O)(C(=O)CO)C[C@@H]3O[C@H]1C[C@H](N)[C@H](O)[C@H](C)O1, the AC50 was 0.653 µM (active). In the case of CCOC(=O)C(C)(C)Oc1ccc(Cl)cc1, the outcome is reported as “inactive”. With CCCCCCCCCCCCCCCCCC(=O)O the outcome was “inactive”. In the case of O=[N+]([O-])C(CO)(CO)CO, the outcome is reported as “inactive”. With Cc1cc(=O)[nH]c(=S)[nH]1 the outcome was “inactive”. With CCCCC(CC)COC(=O)CC(C(=O)OCC(CC)CCCC)S(=O)(=O)O (stereo not given) the outcome was “inactive”. In the case of COc1cc(C=O)ccc1O, the outcome is reported as “inactive”. In the case of CCCCOC(=O)CCCCCCCCC(=O)OCCCC, the outcome is reported as “inactive”. For Cc1cccc([N+](=O)[O-])c1C, the outcome was “inactive”. In the case of COc1cc(-c2nc(NC(=O)c3cc4cc(C)cc(C)c4n3CC(=O)O)sc2CCC2CCCCC2)c(OC)cc1Cl, the AC50 is reported as 26.7 µM (active). With O=C(OCCCCCOC(=O)c1ccccc1)c1ccccc1 the outcome was “inactive”. In the case of CNCc1cc(F)ccc1Oc1ccc(Cl)c(Cl)c1, the outcome is reported as “inactive”. For O=C(N[C@@H](Cc1ccccc1)[C@@H](O)C(=O)N1C[C@@H](O)[C@@H](O)C1)c1cc2cc(Cl)ccc2[nH]1, the outcome was “inactive”. For CCNc1cccc(C)c1, the outcome was “inactive”. With Oc1ccc2ccccc2c1N=Nc1ccccc1 the outcome was “inactive”. In the case of OC[C@@H](O)[C@@H](O)[C@H](O)[C@H](O)CO, the outcome is reported as “inactive”. With CN[C@H]1CC[C@@H](c2ccc(Cl)c(Cl)c2)c2ccc(S(N)(=O)=O)cc21 the outcome was “inactive”. In the case of CCCCCCOCCO, the outcome is reported as “inactive”. In the case of CCCCCCCCCCC, the outcome is reported as “inactive”. With CCCCN(CCCC)CCCC the outcome was “inactive”. In the case of CCCCCCCC=O, the outcome is reported as “inactive”. In the case of Oc1ccc2c(c1)OC[C@@H](N1CCC(O)(c3ccc(F)cc3)CC1)[C@H]2O, the outcome is reported as “inactive”. With NC(=O)Cn1c(=O)cc(CCN2CCN(c3nccc4sccc34)CC2)c2ccc(F)cc21 the outcome was “inactive”. In the case of Cc1ccc(N(C)C)cc1, the outcome is reported as “inactive”. For COc1cc(/C=C/C(=O)CC(=O)/C=C/c2ccc(O)c(OC)c2)ccc1O, the AC50 was 33.4 µM (active).

Source: PubChem BioAssay (EPA / NIEHS)
